Results reported in PubChem BioAssay AID492998 (Southern Research Specialized Biocontainment Screening …, 2010).
Out of some 2,300 compounds screened, about 550 (24%) were called active. Only a sample is shown. Entries with a potency or affinity are not part of this list. Unmarked numbers belong to inactive results. The rule behind the calls is not given here.

Test: Vero E6 cell cytotoxicity, dose response, cytotoxicity control for non-replicating M. tuberculosis project, secondary assay (AID 492998);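 note: 100% = vehicle-treated cells and 0% = background wells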
Settings: series mostly up to 20 µM; viability: at the top concentration

Row | Structure (SMILES) | viability [%]
1 | COc1ccc(C(=O)Nc2nnc(C3=COCCO3)o2)cc1 | 87.2
2 | CCOc1ccc(-c2nnc(NC(=O)CCCOc3cccc(C)c3)o2)cc1 | 80.7
3 | COC(=O)c1ccc(OCC(=O)c2cccc(OC)c2)cc1 | 97.8
4 | N[C@@H](Cc1ccccc1)c1nnc(SC/C=C/c2ccccc2)o1 | 105
5 | CSCCC(=O)N1CCCC(N2CCN(c3cccc(C(F)(F)F)c3)CC2)C1 (stereo not drawn) | 93.2
6 | COc1cccc(CN2CCC(N(CCc3ccccc3)Cc3ccccc3)CC2)c1OC | 78.8
7 | Cc1cc2ccccc2n1CCNC(=O)C(C)(C)C | 104
8 | O=C(COc1ccc(Nc2ccccc2)cc1)OCC(=O)N1CCCCC1 | 89.8
9 | CCc1nnc(NC(=O)c2cc3ccccc3oc2=O)s1 | 104
10 | CC(C)c1nnc(NC(=O)c2sc3ccccc3c2Cl)s1 | 92.5
11 | O=C(Nc1sc2c(c1C(=O)O)CCCCC2)c1ccccc1F | 75.1
12 | O=C(Nc1sc2c(c1C(=O)O)CCCC2)c1ccc(F)cc1 | 75.2
13 | CC(C)Cn1c(N)c(C(=O)COC(=O)c2ccc([N+](=O)[O-])o2)c(=O)n(C)c1=O | 90.9
14 | O=C(c1ccc([N+](=O)[O-])o1)N1CCc2ccccc2C1 | 83
15 | COC(=O)c1sc(NC(=O)c2ccc([N+](=O)[O-])o2)c(C#N)c1C | 73
16 | COc1ccc(COc2cccc(C=O)c2)cc1 | 95.5
17 | CCc1ccccc1NC(=O)C1COc2ccccc2O1 (stereo not drawn) | 118
18 | O=C(OCc1cccc(F)c1)c1ccc2c(=O)n3c(nc2c1)CCC3 | 95.5
19 | Cc1c(Cl)cccc1NC(=O)C(=O)NNC(=O)c1ccccc1F | 83.8
20 | COc1cccc(N2C(=O)NC(=O)/C(=C/c3ccc([N+](=O)[O-])s3)C2=O)c1 | 101
21 | c1ccc2sc(SCc3ccc(-c4nnco4)cc3)nc2c1 | 97.1
22 | Oc1c(Br)cc(Br)cc1/C=N/c1nccs1 | 98.2
23 | C/C(=N\NC(=O)c1nn(C)cc1Cl)c1ccncc1 | 112
24 | CCOc1ccc(NC(=O)Cn2sc3nc(C)cc(C)c3c2=O)cc1 | 86.1

Row | Structure (SMILES) | viability [%]
25 | CC(=O)c1ccc(OC(=O)c2ccc(-n3nc(C)cc3C)cc2)cc1 | 95.6
26 | Cc1cc(N2CCC(C)CC2)nc(-n2nc(C)cc2C)n1 | 72.8
27 | CCOc1ccc(OCC(=O)Nc2ccc(OC)cc2)cc1 | 95.9
28 | CC1(C)OC(c2ccccc2)=C/C(=C\C=N\NC(=O)c2ccncc2)O1 | 91.2
29 | COc1ccc(N2CCN(CC(=O)NC(=O)NC(C)(C)C)CC2)cc1 | 94.7
30 | CN(C(=O)COC(=O)c1ccc([N+](=O)[O-])cc1Cl)C1CCCCC1 | 102
31 | O=C(N/N=C/c1ccc[nH]1)c1ccc(Cl)cc1 | 99.1
32 | Cc1ccc(O)c(C(=O)c2cc(C#N)c(=O)n(-c3nccs3)c2)c1 | 70.9
33 | O=C(CC1CCCC1)OCn1nnc2ccccc2c1=O | 102
34 | COc1ccc(-n2c3c(cc(C(=O)NNc4ccccc4)c2=O)C(=O)CC(C)(C)C3)cc1 | 102
35 | CCOC(=O)c1c(C)nc2c3ccccc3ccn12 | 106
36 | CCOC(=O)C1(O)CC(C)=NN1C(=O)c1cccc(Br)c1 (stereo not drawn) | 104
37 | CCOC(=O)Cc1cc(=O)n2[nH]cc(-c3ccc(Cl)cc3)c2n1 | 94.1
38 | CCOC(=O)Cc1ccc(NCc2ccc(Cl)cc2)cc1 | 93.4
39 | CCOc1ccc(NC(=O)CCc2ccc(C)o2)cc1 | 111
40 | CC(C)(C)NC(=O)C(=O)NNC(=O)COc1ccc(Br)cc1 | 95.2
41 | O=C(COC(=O)c1cccc(C(F)(F)F)c1)NCc1ccccc1 | 98.9
42 | CCOC(=O)COc1ccc2c(c1)c(C(=O)OCC)c(C)n2CC | 95.5
43 | CCCCN1CCC(O)(c2ccccc2)C(C(=O)c2ccccc2)C1 (stereo not drawn) | 79.3
44 | CCOc1c(OC(C)=O)ccc(/C=C2\N=C(SCC)SC2=O)c1[N+](=O)[O-] | 101
45 | O=Cc1ccc(OC2OCCOC2Oc2ccc(C=O)cc2)cc1 (stereo not drawn) | 108
46 | Cc1cc2nc(CSc3ccc(Cl)cc3)cc(=O)n2[nH]1 | 99
47 | CS(=O)(=O)Cc1nc2ccccc2oc1=O | 79.7
48 | COc1cccc2cc(-c3nc4ccccc4o3)c(=O)oc12 | 92.9

Row | Structure (SMILES) | viability [%]
49 | O=C(CCN1CCN(C/C=C/c2ccccc2)CC1)Nc1ccc(Cl)cc1 | 87.6
50 | Cc1ccc(-c2nnc(COC(=O)c3cccs3)o2)cc1 | 102
51 | CCOC(=O)C(=NCCOC)NNc1cc(Cl)ccc1Cl | 106
52 | O=C(COc1ccccc1)NCCSCc1ccc(Cl)cc1 | 97.8
53 | Cc1cccc(OCC(O)Cn2c(=N)n(Cc3ccccc3)c3ccccc32)c1 (stereo not drawn) | 75
54 | OC(COc1ccccc1Cl)CN1CCN(CC(O)COc2ccccc2Cl)CC1 (stereo not drawn) | 85.3
55 | OC(COc1ccc2ccccc2c1Br)Cn1ccnc1 (stereo not drawn) | 89.5
56 | CC(=O)n1cc(/C=C2/N=C(c3ccccc3)OC2=O)c2ccccc21 | 98.1
57 | COc1cc(C(=O)ON=C2C=C(C)C(=O)C(C)=C2)cc(OC)c1OC | 86.3
58 | CCOCC(=O)Nc1ccc(C)c(Cl)c1 | 106
59 | Cc1cc(NC(=O)COC(=O)COc2ccc(C(=O)c3ccccc3)cc2)no1 | 95.8
60 | O=C(O)c1ccc(NCc2ccc(Br)cc2)cc1 | 105
61 | CC(=O)Nc1ccc(NC(=O)[C@@H]2CCCC[C@@H]2C(=O)O)cc1 | 100
62 | O=C(COc1ccc2ccccc2c1)N1CCCC1 | 89
63 | Nc1c(Cl)cc(Cl)cc1C(=O)OCC(=O)N1CCCC1 | 78.2
64 | CCOC(=O)c1ccc(-c2ccc(C(=O)Nc3cccnc3)o2)cc1 | 88.4
65 | CCOC(=O)C1CCCN(Cc2ccc(OCc3ccccc3)cc2)C1 (stereo not drawn) | 96.5
66 | CCC(C)NCCOc1ccc(C(C)(C)c2ccccc2)cc1 (stereo not drawn) | 79.9
67 | CN=C1S/C(=C\c2ccc(OCC(=O)OC)c(OC)c2)C(=O)N1C | 82
68 | CC(C)CSc1nnc2c3ccccc3n(C)c2n1 | 85.3
69 | CC(C)[C@@H]1CC[C@@H](C)C[C@H]1OC(=O)C[n+]1cc(-c2ccc(Cl)cc2)n2c1CCCCC2 | 100
70 | COc1ccc(NC(=O)c2cc3ccccc3o2)cc1 | 90.1
71 | CCCn1nnnc1NCc1ccc(C(C)C)cc1 | 97.6
72 | CCc1nonc1NC(=O)COc1ccc(Cl)c(C)c1 | 101

Row | Structure (SMILES) | viability [%]
73 | O=C1/C(=C/c2ccccn2)COc2ccccc21 | 78.1
74 | Cn1nnc(NC(=O)COc2ccc(C3CCCCC3)cc2)n1 | 110
75 | O=C(Oc1ccccc1)c1ccc(COC(=O)c2cnccn2)cc1 | 94.8
76 | O=C(NCc1ccc(F)cc1)c1cnccn1 | 98.9
77 | COc1c[nH]n(C2CCCCC2)c(=O)c1=O | 93.4
78 | CCCN(Cc1nnc(-c2ccccc2Cl)o1)C(=O)c1cc([N+](=O)[O-])cc([N+](=O)[O-])c1 | 82.5
79 | Cc1ccc(NC(=O)COc2ccc3c(c2)CCC3)nc1 | 108
80 | COc1ccc(CNC(=O)c2cc3cccc(O)c3oc2=N)cc1 | 92.5
81 | CCc1ccc(N2NC(=O)/C(=C/C=C/c3ccco3)C2=O)cc1 | 95.8
82 | O=C(COc1cccc2ccccc12)Nc1nc2ccccc2[nH]1 | 87.5
83 | CC1Cc2cc(/C=C3/SC(=S)NC3=O)ccc2O1 (stereo not drawn) | 84.9
84 | Cc1cccc2cc(C#N)c(NCCCn3ccnc3)nc12 | 86.1
85 | c1ccc(-c2nc(NCCCn3ccnc3)c3ccccc3n2)cc1 | 82.4
86 | O=C(COC(=O)CCc1c[nH]c2ccccc12)Nc1cc([N+](=O)[O-])ccc1Cl | 79
87 | Cc1nnc(N/N=C/c2cccc(OCc3ccc(Cl)c(Cl)c3)c2)n1N | 83.2
88 | CCCCCCC1CC(C)(C(=O)CNc2nncs2)OC1=O (stereo not drawn) | 99.8
89 | CCCn1nnc(NC(=O)COc2ccc(CC)cc2)n1 | 100
90 | CNC(=O)c1[nH]cnc1C(=O)Nc1ccc(Cl)cc1 | 103
91 | Cc1nc(C(=O)Nc2ccccc2)sc1C(=O)Nc1ccccc1 | 90.4
92 | Nc1nnc(Sc2ncccc2[N+](=O)[O-])s1 | 112
93 | CC(C)OC(=O)C(C)Oc1ccc(C(=O)NCCc2ccccc2)cc1 (stereo not drawn) | 96.7
94 | CC(=O)c1cc2c(ccc3ccccc32)oc1=O | 107
95 | Cc1ccc(/C=C2/C(=O)NC(=O)N(CCc3ccc(F)cc3)C2=O)s1 | 94.2
96 | Cn1cccc1/C=C1/C(=O)NC(=S)N(Cc2ccc(F)cc2)C1=O | 78.3

Row | Structure (SMILES) | viability [%]
97 | O=C1CC(N2CCSCC2)C(=O)N1CCc1ccccc1 (stereo not drawn) | 108
98 | CCCCSc1nnc(-c2cc(Br)ccc2N)c(=O)[nH]1 | 98.3
99 | O=C(NCCc1cccc(Cl)c1)c1cc2ccccc2oc1=O | 109
100 | Cc1ccc(-c2ccc(/C=N/NC(=O)CN3CCCC3)o2)cc1Cl | 91.8
101 | COc1ccccc1OCCNC(=O)c1cc([N+](=O)[O-])cc([N+](=O)[O-])c1 | 101
102 | O=C(N/N=C/c1ccccn1)c1cc([N+](=O)[O-])cc([N+](=O)[O-])c1 | 107
103 | COC(=O)C1=C(C)N(CC2CC2)C(=NCc2cccc(Cl)c2)N[C@H]1c1ccccc1 | 87.9
104 | O=C(COc1ccc(Br)cc1)N/N=C1/SCC(=O)N1Cc1ccccc1 | 73.1
105 | CC(=O)c1c(O)cc(=O)n(-c2ccccc2)c1-c1ccc(C)cc1 | 93
106 | CN(C)CCC(=O)N1c2ccccc2Sc2ccc(Cl)cc21 | 99.6
107 | CCOC(=O)c1ccc(NC(=O)NS(=O)(=O)c2ccc(C)cc2)cc1 | 99.6
108 | O=C(OCCCCN1C(=O)c2ccccc2C1=O)c1ccc(Br)o1 | 112
109 | CC(C)Cc1nnc(NC(=O)CCS(=O)(=O)c2ccc(Cl)cc2)s1 | 76.8
110 | COc1ccc(C2(O)CCN(CC(=O)Nc3nc(-c4ccccc4)cs3)CC2)cc1 | 86.3
111 | O=C(COc1ccc2ccccc2c1)Nc1nccs1 | 96.3
112 | O=C(CCS(=O)(=O)c1ccccc1)Nc1nnc(-c2ccco2)o1 | 84.5
113 | Cc1cccc(NC(=O)COC(=O)CCc2c[nH]c3ccccc23)c1C | 110
114 | O=C(COC(=O)COc1ccc(Nc2ccccc2)cc1)NCc1ccco1 | 101
115 | CCOc1ccc(C(=O)Nc2nc3ccccc3[nH]2)cc1OCC | 77.5
116 | O=C(Nc1nc2ccccc2[nH]1)c1ccc(F)cc1 | 87.5
117 | Cc1cc2n(n1)SC(Nc1ccccc1)N2 (stereo not drawn) | 86.7
118 | c1ccc2[nH]c(NC3=NCCC3)nc2c1 | 94.7
